{"source": "PubChem BioAssay (NCI)", "note": "Compounds without any hit were thinned out: in the full panel of roughly 83,000, 20% have a hit.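 Growth was measured after 48 h exposure to one concentration of compound in 96-well plates. Values under 10 count as active.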 Calls of active or inactive are those of the source."}
{"tested_on": "A498 renal", "experiment": "NCI-60 one-dose screen, 48 h (100 = growth as untreated, 0 = no growth, -100 = all killed)", "details": "10 µM unless noted"}
{"smiles": "O=C(CCCCCCNC(=O)C(O)(O)C(F)(F)F)Nc1nc2ccccc2s1", "growth": "-21.7% (active)"}
{"smiles": "CNC(=O)c1cc(Oc2ccc3c(c2)sc2nc(-c4ccc(N(C)C)cc4)cn23)ccn1", "growth": "7.34% (active)"}
{"smiles": "CC1=C(C)C(=O)C(Nc2cccc(C)c2)=C(Br)C1=O", "growth": "95.5% (inactive)"}
{"smiles": "CC(=C(c1ccc(OCCCN(C)C)cc1)c1ccc(OCCCN(C)C)cc1)c1ccc(Cl)cc1", "growth": "79.2% (inactive)"}
{"smiles": "COc1cc(C(=O)c2cc(C(C)=O)c3cccc(C)n23)cc(OC)c1OC", "growth": "21.9% (inactive)"}
{"smiles": "C#Cc1nc(/C=C/CCCCCCC(=O)NO)cs1", "growth": "73.9% (inactive)"}
{"smiles": "CCCCCc1ccc(S(=O)(=O)Nc2cc(-c3csc(N)n3)ccc2OC)cc1", "growth": "96.6% (inactive)"}
{"smiles": "CCCc1cc2cc(-n3nc(CC)c4c3CC(C)(C)CC4=O)cc(NC3CCC(O)CC3)c2c(=O)[nH]1", "note": "(centres undefined)", "growth": "37% (inactive)"}
{"smiles": "Cc1ccc(-c2cc3nc(C(Cl)Cl)nc(-c4ccc(S(=O)(=O)N(C)C)cc4)n3n2)cc1", "growth": "101% (inactive)"}
{"tested_on": "CCRF-CEM leukemia", "experiment": "NCI-60 one-dose screen, 48 h (100 = growth as untreated, 0 = no growth, -100 = all killed)", "details": "10 µM unless noted"}
{"smiles": "CCc1cc2c(cc1Cl)nc1c(=O)[nH]c(=O)nc-1n2CCOCC(C)(C)C", "growth": "89.6% (inactive)"}
{"smiles": "Cc1cc(=O)[nH]c(O)c1C#N", "growth": "99.6% (inactive)"}
{"smiles": "CC1(C)CC[C@]23CC[C@]4(C)[C@H](CC[C@@H]5[C@@]6(C)CC[C@H](NCO)C(C)(C)[C@@H]6CC[C@]54C)[C@H]2[C@H]1OC3", "growth": "36.5% (inactive)"}
{"smiles": "CC(C)[C@H]1c2[nH]c3ccccc3c2C[C@H]2C(=O)N(CCCCCCC(=O)NO)CC(=O)N12", "growth": "27.8% (inactive)"}
{"smiles": "Cn1cc(-c2nc(N)nnc2-c2c[nH]c3ccc(Br)cc23)c2cc(F)ccc21", "growth": "83.2% (inactive)"}
{"smiles": "CCCCCCCCCCCC(=O)NC(C)(C)C(=O)N1CCCC1C(=O)NC(C)(C)C(=O)NC(C)(C)C(=O)N1CCCC1C(=O)NC(C)(C)C(=O)NC(C)(C)C(=O)N1CCCC1C(=O)NC(C)C(=O)NCCC(=O)NC(C)C(=O)NC(C)(C)C(=O)NC(C)(C)C(=O)NC(C)(C)C(=O)NCCC(=O)NC(C)(C)C(=O)NC(C)(C)C(=O)NC(C)(C)C(=O)NC(C)C(=O)NCCC(=O)O", "note": "(centres undefined)", "growth": "-55.6% (active)"}
{"smiles": "CN1CCN(c2ccc(Nc3nc(NCCNC(=O)c4ccccc4)c4sccc4n3)cc2)CC1", "growth": "27.9% (inactive)"}
{"smiles": "Cc1[nH]c(C(=O)Nc2ccccc2OCc2cccc(C(=O)NCCN)c2)cc1Cl", "growth": "27.4% (inactive)"}
{"smiles": "CCCc1[nH]c(-c2cc(N)ccc2Cl)c2c1C(=O)CCCC2", "growth": "96.2% (inactive)"}
{"smiles": "O=C(Nc1ccc(N=Cc2c(O)[nH]c3ccccc23)cc1)Nc1ccc(S(=O)(=O)Nc2ncccn2)cc1", "growth": "109% (inactive)"}
{"smiles": "CC1=Cc2ccccc2OC12C=Cc1ccccc1O2", "note": "(centres undefined)", "growth": "105% (inactive)"}
{"smiles": "NS(=O)(=O)c1ccc(CCn2c(-c3ccc(C(=O)O)cc3)nc(-c3ccccc3)c2-c2ccccc2)cc1", "growth": "104% (inactive)"}
{"smiles": "COc1ccc(/C=N\\NC(=O)c2cnn(CC(O)c3ccccc3)c2N)cc1OCc1ccc(Cl)cc1", "note": "(centres undefined)", "growth": "72.6% (inactive)"}
{"smiles": "CNc1sc(S(=O)(=O)NC)nc1S(=O)(=O)c1ccc(C)cc1", "growth": "104% (inactive)"}
{"smiles": "C=C(C)[C@@H]1CC[C@]2(C(=O)N3CCN(C)CC3)CC[C@]3(C)[C@H](CC[C@@H]4[C@@]5(C)CC[C@H](OP(=O)(OCC)OCC)C(C)(C)[C@@H]5CC[C@]43C)[C@@H]12", "growth": "35.4% (inactive)"}
{"smiles": "NS(=O)(=O)c1ccc(Nc2nc(Nc3ccccc3)nc(N3N=C(c4ccc(Cl)cc4)CC3c3ccc(Cl)cc3)n2)cc1", "note": "(centres undefined)", "growth": "14.2% (inactive)"}
{"smiles": "COc1cc(C(C)=C(c2ccc(OCCN(C)C)cc2)c2ccc(OCCN(C)C)cc2)ccc1F", "growth": "111% (inactive)"}
{"smiles": "CN1CCN(c2ccc(Nc3nc(NCCCNS(=O)(=O)c4ccc(F)cc4)c4sccc4n3)cc2)CC1", "growth": "31.1% (inactive)"}
{"smiles": "CCOC(=O)c1c(NC(=O)c2ccc(C(F)(F)F)cc2)sc2c(CN3CCN(C)CC3)c(O)ccc12", "growth": "-24.6% (active)"}
{"smiles": "CC(O)c1cccc(/C(N)=N/C(N)=N/c2nc3ccccc3s2)c1", "note": "(centres undefined)", "growth": "84% (inactive)"}
{"smiles": "C#Cc1cc(C(=O)Nc2ccc(CNCCN3CCOCC3)c(C(F)(F)F)c2)ccc1C", "growth": "98.7% (inactive)"}
{"smiles": "COc1ccc(/C=N/NC(=O)CSc2nc(-c3cnccn3)cc(-c3cccs3)c2C#N)cc1", "growth": "86.1% (inactive)"}
{"smiles": "Cn1cc(-c2nnc(N)nc2-c2c[nH]c3ccc(Br)cc23)c2cc(Br)ccc21", "growth": "108% (inactive)"}
{"smiles": "COc1ccc2[nH]cc(-c3nc(N)nnc3-c3cn(C)c4ccc(Br)cc34)c2c1", "growth": "2.97% (active)"}
{"smiles": "C#CCN(C)CCCOc1ccc(NCc2ccc(C(=O)NO)cc2)cc1Cl", "growth": "13.7% (inactive)"}
{"smiles": "CCN(CC)c1ccc(/C=N/NC(=O)c2ccc(NS(C)(=O)=O)cc2)c(O)c1", "growth": "6.1% (active)"}
{"smiles": "O=C(CCCCCCN1CC(=O)N2[C@@H](c3ccc(Cl)s3)c3[nH]c4ccccc4c3C[C@H]2C1=O)NO", "growth": "16.7% (inactive)"}
{"smiles": "CC1(C)CC[C@]23CC[C@]4(C)[C@H](CC[C@@H]5[C@@]6(C)CC[C@H](N)C(C)(C)[C@@H]6CC[C@]54C)[C@H]2[C@H]1OC3", "growth": "-5.4% (active)"}
{"smiles": "Cc1ccc(S(=O)(=O)NCCCNc2nc(Nc3ccc(N4CCN(C)CC4)cc3)nc3ccsc23)cc1", "growth": "18.1% (inactive)"}
{"smiles": "N#Cc1nc(-c2ccccc2)oc1N1CCC(C2(C(F)(F)F)N=N2)CC1", "growth": "102% (inactive)"}
{"smiles": "O=C(CCCCCCN1CC(=O)N2[C@@H](c3cccs3)c3[nH]c4ccccc4c3C[C@H]2C1=O)NO", "growth": "24.2% (inactive)"}
{"smiles": "O=C(CCCCCCNC(=O)C(O)(O)C(F)(F)F)Nc1nc2ccccc2s1", "growth": "22.6% (inactive)"}
{"smiles": "CNC(=O)c1cc(Oc2ccc3c(c2)sc2nc(-c4ccc(N(C)C)cc4)cn23)ccn1", "growth": "9.49% (active)"}
{"smiles": "CC1=C(C)C(=O)C(Nc2cccc(C)c2)=C(Br)C1=O", "growth": "16.5% (inactive)"}
{"smiles": "CC(=C(c1ccc(OCCCN(C)C)cc1)c1ccc(OCCCN(C)C)cc1)c1ccc(Cl)cc1", "growth": "66.8% (inactive)"}
{"smiles": "COc1cc(C(=O)c2cc(C(C)=O)c3cccc(C)n23)cc(OC)c1OC", "growth": "44.1% (inactive)"}
{"smiles": "C#Cc1nc(/C=C/CCCCCCC(=O)NO)cs1", "growth": "-39.3% (active)"}
{"smiles": "CCCCCc1ccc(S(=O)(=O)Nc2cc(-c3csc(N)n3)ccc2OC)cc1", "growth": "57.4% (inactive)"}
{"smiles": "CCCc1cc2cc(-n3nc(CC)c4c3CC(C)(C)CC4=O)cc(NC3CCC(O)CC3)c2c(=O)[nH]1", "note": "(centres undefined)", "growth": "21.8% (inactive)"}
{"smiles": "Cc1ccc(-c2cc3nc(C(Cl)Cl)nc(-c4ccc(S(=O)(=O)N(C)C)cc4)n3n2)cc1", "growth": "69.3% (inactive)"}
